# Measurements taken from the supplement of paper PMC10127200.
# Test system: FB
# Experiment: Euclidean distance of Cell Painting phenotypic profile (signed KS, 77 features) to DMSO centroid (dimensionless distance); 5 or 10 uM (library dependent); higher = stronger phenotypic change vs DMSO (phenoactivity)
# Conditions: 48 h
# Procedure, shortened: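 Five cancer lines, together with a healthy fibroblast line, received library compounds for 48 h at a library-dependent 10 or 5 uM and 0.1% DMSO final. Harmony then derived 77 features from confocal 20X images (9 fields/well) of the stained cells, scoring each as a signed Kolmogorov-Smirnov statistic against same-plate vehicle wells. After plate-position correction, correlation weighting and replicate averaging at the top dose, phenoactivity was taken as each profile's Euclidean distance to the median vehicle profile.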
row,SMILES,Euclidean distance
1,CC(C)CC(=O)Nc1n[nH]c2c1CN(C(=O)C1CCN(C)CC1)C2(C)C,2.96
2,COc1ccc(CNCc2cccc3ccccc23)cc1,1.27
3,CCN(CC)CCCC(C)Nc1ccnc2cc(Cl)ccc12 (centres undefined) [Chloroquine Phosphate],4.77
4,COc1ccc(-c2oc3c(CC=C(C)C)c(O[C@@H]4O[C@H](CO)[C@@H](O)[C@H](O)[C@H]4O)cc(O)c3c(=O)c2O[C@@H]2O[C@@H](C)[C@H](O)[C@@H](O)[C@H]2O)cc1 [Icariin],0.818
5,COc1cc(C(=O)NC2CCCNC2)cc(OC)c1OC (centres undefined) [Troxipide],0.842
6,CO[C@H]1CC[C@H](N2C(=O)CNc3ncc(-c4ccc(C(C)(C)O)nc4)nc32)CC1,3.76
7,O=C(O)c1cc(-c2ccc(F)cc2F)ccc1O [Diflunisal],1.06
8,Cc1ccc(-n2sc(=O)n(Cc3ccc(F)cc3)c2=O)cc1,1.84
9,COc1cc2ncnc(Nc3cccc(Cl)c3F)c2cc1OC(=O)N1CCN(C)C[C@H]1C,1.4
10,COc1ccc(CNC(=O)Nc2ncc([N+](=O)[O-])s2)cc1,0.936
11,CC1Oc2cc(cnc2N)-c2c(nn(C)c2C#N)CN(C)C(=O)c2ccc(F)cc21 (centres undefined),1.55
12,CC(C)C[C@H](NC(=O)[C@H](Cc1ccccc1)NC(=O)c1cnccn1)B(O)O [Bortezomib],6.53
13,CN(C)CCOC(c1ccccc1)c1ccccc1.Cn1c(=O)c2[nH]c(Cl)nc2n(C)c1=O [Dimenhydrinate],1.28
14,O=C(Nc1ccc(S(=O)(=O)Nc2ccccc2Cl)c(Cl)c1)c1ccccn1,0.594
